Test results: PubChem BioAssay AID720541 (National Center for Advancing Translational Sciences (NCATS), 2013)
“And” between values parts separate entries of the source, which are not always exact repeats. Equal values may be shown once. Among all 1,300 compounds or so, about 420 (32%) were called active. About 32% were inconclusive and are not listed. Calls come from the whole dose curve; as a rule, active = well fitted inhibition curve with a large enough effect; inconclusive = small, poorly fitted or top-dose-only effect; inactive = no such curve, though single readings can be large or run the other way. The list shows a part of the results. Some structures have more than one record in an assay (separate samples or runs), and their calls can disagree.

Biological target: C-terminal-binding protein 1 (Homo sapiens) (UniProt Q13363)
Test: qHTS for Inhibitors of the Phosphatase Activity of Eya2: Carboxyl-terminal binding protein (CtBP) Counterscreen for Cherry-picked Compounds; note: nearly all actives have a fitted effect of over 65% in size
Details: purified protein-protein binding, AlphaScreen, 3 h; series mostly up to 46.1 µM
Summary of the method: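 AlphaScreen using 25 nM GST-E1A with 25 nM CtBP-6xHIS; compounds at 2.5 nM–46 uM final, 2 h at room temperature, then donor/acceptor beads (20 ug/mL) for 1 h in the dark. Signal normalized to E1A peptide inhibitor (maximum inhibition) and DMSO.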
Potency is the fitted concentration of half-maximal effect.

| Structure (SMILES) | Potency |
| --- | --- |
| O=C(N[C@@H]1CC[C@H](CCn2cc(-c3ccccn3)nn2)O[C@@H]1CO)c1ccncc1 | 12 µM (active) |
| Cc1cc(/C=N/NC(=O)c2ccccn2)c(C)n1-c1cccc([N+](=O)[O-])c1 | 15.1 µM (active) |
| CC1=C/C(=C\c2ccc(N(C)C)cc2)c2ccccc21 | 7.57 µM (active) |
| O=S(=O)(NCCSCc1ccc(Cl)c(Cl)c1)c1ccc2c(c1)OCCO2 | inactive |
| CCCC(=O)NC(=S)Nc1sc2c(c1C(N)=O)CCC2 | inactive |
| CCc1ccc2nc(N(CCN(C)C)C(=O)c3ccc4ncsc4c3)sc2c1 | inactive |
| CN(C)c1ccc(C=C2c3ccccc3-c3ccccc32)cc1 | 8.49 µM (active) |
| COc1ccc(-c2cc(C3CCNCC3)[nH]n2)cc1 | inactive |
| CCOC(=O)c1ccc(NC(=S)N2CCN(CCN=CC3=C(O)CC(c4ccccc4)CC3=O)CC2)cc1 (centres undefined) | inactive |
| O=C(O)c1ccc(Nc2nc(-c3ccccc3)nc3ccccc23)cc1 | 9.53 µM (active) |
| CN(C)c1ccc(/C=C2\C=Cc3cc(N)ccc32)cc1 | 7.57 µM (active) |
| CCc1nc2ccc(C(=O)NCCCN(C)C)cn2c1N(C)Cc1ccc(OC)cc1 | inactive |
| Oc1ccccc1C=NC1CCCCC1N=Cc1ccccc1O (centres undefined) | 15.1 µM (active) |
| COc1cc(NC(=O)CSc2ccc(-c3ccccn3)nn2)cc(OC)c1 | 1.9 µM (active) |
| CC1CCC(=NNc2ccc(C(F)(F)F)cc2[N+](=O)[O-])CC1 (centres undefined) | 8.49 µM (active) |
| O=C(/C=C/c1ccco1)Oc1cccc2cccnc12 | 4.26 µM (active) |
| Cc1cc(NC(=O)c2ccccc2F)ncc1NC(=O)c1cccs1 | 12 µM (active) |
| Cc1ccc(C(=O)N/C(=C\c2ccco2)C(=O)NCCCn2ccnc2)cc1 | 3.79 µM (active) |
| Cc1c(CC(=O)N[C@@H](C)C(=O)O)c(=O)oc2cc3occ(-c4ccccc4)c3cc12 | 6.75 µM (active) |
| COc1ccc(CCn2c(=N)c(C(=O)NCc3ccco3)cc3c(=O)n4ccccc4nc32)cc1OC | 9.53 µM (active) |
| CCOC(=O)c1ccc(NC(=O)c2nc[nH]c2C(=O)N[C@@H](Cc2ccccc2)C(=O)OC(C)(C)C)cc1 | inactive |
| COc1ccc2nc(NC(=S)NC(=O)c3ccco3)sc2c1 | inactive |
| C[C@@]12CCC=C[C@H]1[C@H](c1ccc3ccccc3c1/C=C/c1ccccc1)N(Cc1ccccc1)C2=O | inactive |
| COc1ccc(C2NC(C(=O)O)Cc3c2[nH]c2ccccc32)cc1CN1CCN(c2ccc(F)cc2)CC1 (centres undefined) | inactive |
| CCS(=O)(=O)N1CCC(C(=O)Oc2ccc(Cl)cc2)CC1 | inactive |

| Structure (SMILES) | Potency |
| --- | --- |
| COc1cccc(N2CCN(c3ccc4nnc(CCC(=O)Nc5cccc(C(C)=O)c5)n4n3)CC2)c1 | inactive |
| Cn1nc(C(=O)Nc2nc3ccccc3[nH]2)c2ccccc2c1=O | 10.7 µM (active) |
| O=C(O)c1ccc2nc(-c3ccco3)c(-c3ccco3)nc2c1 | 7.57 µM (active) |
| Cc1ccc(C2CC(c3ccc(Br)cc3)=NN2C(=O)CSC2=NN3CCCC(=O)N=C3S2)cc1 (centres undefined) | inactive |
| Cn1cc(SCC(=O)Nc2ccc3c(c2)OCCO3)c2ccccc21 | inactive |
| O=c1c(O)cccc2cc(O)c(O)c(O)c12 | 15.1 µM (active) |
| O=S(=O)(O)c1ccc2c(N=Nc3ccc(S(=O)(=O)O)c4ccccc34)c(O)c(S(=O)(=O)O)cc2c1 | 9.53 µM (active) |
| CCN(CC)c1ccc(/C=N/N2CCN(Cc3ccccc3Cl)CC2)cc1 | 8.49 µM (active) |
| O=C(Oc1ccc(C(=S)N2CCOCC2)cc1)c1ccccc1 | inactive |
| O=C(O)/C=C/C(=O)Nc1ccc2c(c1)C(=O)c1ccccc1C2=O | 7.57 µM (active) |
| O=S(=O)(Nc1nccs1)c1ccc(NCc2cc(Br)cc(Br)c2O)cc1 | 1.9 µM (active) |
| COc1ccc(C(=O)C2CCCN(C(=O)c3cccc(N(C)C)c3)C2)cc1OC (centres undefined) | inactive |
| O=C(Nc1nc2ccc(F)cc2s1)C1=NN(c2ccccc2)C(=O)CC1 | inactive |
| CCCCC1=CC2=C(c3ccco3)C(=O)C(C)(OC(=O)c3ccc(OC)cc3)C(=O)C2=CN1CCc1ccccn1 (centres undefined) | inactive |
| O=C(Oc1ccc(-c2nnco2)cc1)c1ccco1 | inactive |
| COc1ccccc1NC(=O)NCCN1CCN(C(=O)Nc2ccccc2OC)CC1 | inactive |
| C1=Cc2ccccc2/C1=C\c1cc2c3c(c1)CCCN3CCC2 | 8.49 µM (active) |
| Cc1ccc(NC(=O)c2ccc3c(c2)OCO3)cc1S(=O)(=O)N1CCOCC1 | 8.49 µM (active) |
| COc1ccccc1C(CCNCc1ccc(N(C)C)cc1)c1ccc(OC(C)C)cc1 (centres undefined) | 6.01 µM (active) |
| CCOC(=O)C1=C(N)Oc2c(oc(CO)cc2=O)C1c1ccc(Cl)cc1 (centres undefined) | inactive |
| O=C(Nc1ccc(F)cc1)c1ccc2[nH]c(=O)c(=O)[nH]c2c1 | 1.9 µM (active) |
| COc1ccc(-c2ccc(SCc3cccnc3)nn2)cc1OC | 13.5 µM (active) |
| Cc1cc(NC(=O)c2cccs2)cc(-c2nc3ncccc3o2)c1O | inactive |
| COC(=O)c1c(-c2ccc3ccccc3c2)csc1NC(=O)Cc1ccc(OC)c(OC)c1 | inactive |
| COc1cc(N=c2oc3c(C)ncc(CO)c3cc2C(N)=O)cc(OC)c1OC | 4.78 µM (active) |

| Structure (SMILES) | Potency |
| --- | --- |
| O=C(CSc1nnc2c(n1)[nH]c1ccccc12)Nc1cccc(S(=O)(=O)N2CCOCC2)c1 | inactive |
| COc1ccc(Nc2nc(N)nc(CSC(=S)N3CCCCC3)n2)cc1 | inactive |
| COc1cc(N(C)C)c(OC)cc1/C=C1\C=Cc2ccccc21 | 5.36 µM (active) |
| O=C(O)CSc1ccc2nnc(-c3cccnc3)n2n1 | inactive and 13.5 µM (active) |
| C[C@](N)(Cc1ccc(O)c(O)c1)C(=O)O | inactive |
| COc1ccc(Nc2nnc(-c3ccc(C(N)=O)cc3)c3ccccc23)cc1 | 4.78 µM (active) |
| COC(=O)c1ccc(CSc2ccc3nnc(-c4ccccn4)n3n2)o1 | 7.57 µM (active) |
| COC(=O)c1ccc(OC(=O)c2cccnc2)cc1 | inactive |
| Cc1ccccc1-c1cnc(C(O)c2c(C)cccc2C)[nH]1 (centres undefined) | inactive |
| COc1ccc(-c2coc3cc4oc(=O)c(CC(=O)O)c(C)c4cc23)cc1 | 13.5 µM (active) |
| CC(=O)Nc1ccc(S(=O)(=O)N2C3CCCC2CC(NC(=O)C2CCCCC2)C3)cc1 (centres undefined) | inactive |
| c1ccc2c(c1)nc(Nc1ccc(N3CCCCC3)cc1)c1nncn12 | 15.1 µM (active) |
| Cc1cccc(NC(=S)N(CCN2CCOCC2)Cc2cc3cc4c(cc3[nH]c2=O)OCCO4)c1 | inactive |
| Cc1cc(C)c2nc(SCC(=O)N(C)C3CCS(=O)(=O)C3)cc(C)c2c1 (centres undefined) | inactive |
| O=C(CSc1ccc2nnc(-c3ccccn3)n2n1)Nc1ccccc1F | 7.57 µM (active) |
| CN(C)CCNc1ccc2nnn3c4ccc(O)cc4c(=O)c1c23 | 1.2 µM (active) |
| COc1ccccc1N1CCN(/N=C/C=C\c2ccccc2[N+](=O)[O-])CC1 | 15.1 µM (active) |
| COc1cc(CNC(=O)Nc2nc(C(N)c3ccccc3)cs2)cc(OC)c1OC (centres undefined) | 13.5 µM (active) |
| Cc1coc2c(C)c3oc(=O)c(CCC(=O)N4CCC(C(=O)NCCCC(=O)O)(c5ccccc5)CC4)c(C)c3cc12 | 15.1 µM (active) |
| c1ccc(-c2ccc(C3=Nn4c(nnc4-c4cc(-c5ccccc5)n[nH]4)SC3)cc2)cc1 | inactive |
| CCC(=O)Nc1ccc(-c2nnc(SCc3ccccc3)n2C)cc1 | inactive |
| CN(C)c1ccc(C=C2C=Cc3ccccc32)cc1 | 7.57 µM (active) |
| O=C(NC(=S)Nc1ccccc1N1CCCCC1)c1ccco1 | inactive |
| O=C(O)c1cccc(Nc2nc(-c3ccccc3)nc3ccccc23)c1 | 12 µM (active) |
| CC(=O)Oc1cccc2c1C(=O)c1c(OC(C)=O)cc(C(=O)O)cc1C2=O | 12 µM (active) |

| Structure (SMILES) | Potency |
| --- | --- |
| Cn1c(N)c(C(=O)CSc2nnc(NC3CCCCC3)s2)c(=O)n(C)c1=O | inactive |
| Oc1ccc(Cl)cc1CNc1cccc2cccnc12 | 5.36 µM (active) |
| Cc1sc(NC(=O)C2=COCCO2)c(C(N)=O)c1C | inactive |
| Cc1ccc2c(/C=C/c3ccc(N(C)C)cc3)c(C)cnc2c1 | 10.7 µM (active) |
| Cc1ccc(OCC(=O)Nc2cc(NC(=O)COc3ccc(C)c(C)c3)cc(C(=O)O)c2)cc1C | inactive |
| Cc1cccc(NC2=C(NCCO)C(=O)c3ccccc3C2=O)c1 | 12 µM (active) |
| CN(C)S(=O)(=O)c1cccc(NC(=O)COc2ccccc2C(=O)Nc2ccccc2)c1 | 10.7 µM (active) |
| COc1ccc(CCNC(=O)C(=O)NCc2cccs2)cc1OC | inactive |
| Cc1ccc(NC(=O)c2ccc3[nH]c(=O)c(=O)[nH]c3c2)nc1 | 6.75 µM (active) |
| CCOC(=O)c1[nH]c2ccc(C(=O)OC)cc2c1C(=O)OCC | 10.7 µM (active) |
| Cc1nc(NC(=O)CSc2nnc(-c3ccccc3)c(-c3ccccc3)n2)c(Cl)cc1Cl | inactive |
| Nc1ccc2c(c1Cl)C(=O)c1ccc(N)c(Cl)c1C2=O | 6.01 µM (active) |
| O=C(O)c1ccc2c(c1)C(=O)N(c1cccc(-c3nc4ccccc4s3)c1)C2=O | inactive |
| COc1ccc(N(CC(=O)N2CCCCC2)S(=O)(=O)c2c(C)nn(C)c2C)cc1 | inactive |
| COc1ccc(C(=O)Nc2cc(OC)c(NC(=O)Nc3ccccc3)cc2OC)cc1 | inactive |
| O=c1c2ccccc2oc2nc3n(c(=O)c12)CCCS3 | 12 µM (active) |
| CCSc1nnc(-c2ccc(S(=O)(=O)N3CCOCC3)cc2)n1C | inactive |
| O=C(Nc1nc(-c2ccccn2)cs1)c1cccc(S(=O)(=O)N2CCOCC2)c1 | 1.69 µM (active) |
| Cc1oc2cc([N+](=O)[O-])c(O)c([N+](=O)[O-])c2c1C(=O)c1ccc(Cl)cc1 | 16.9 µM (active) |
| CCOC(=O)CN1C(=O)/C(=C2\SC(=S)N(NC(=O)c3cccnc3)C2=O)c2ccccc21 | 13.5 µM (active) |
| O=S(=O)(Nc1cccc(-c2cn3cccnc3n2)c1)c1ccccc1 | 4.26 µM (active) |
| COc1ccc2cc(C(=O)N3CCN(c4ccc(F)cc4)CC3)[nH]c2c1 | inactive |
| CCOC(=O)C(C)N1C(=O)S/C(=C\c2ccc(-c3ccccc3C(=O)O)o2)C1=O (centres undefined) | 15.1 µM (active) |
| CNc1ccc(C=C2c3ccccc3-c3ccccc32)cc1 | 12 µM (active) |
